# Not all results are given here.
# aSyn 5UTR act: Activators via SNCA 5'UTR binding, MLPCN; alpha-synuclein 5'UTR reporter, activators screen; activity score, % (tested at 7.5 µM), hits read low; 7.1% of 300,000 active; AID 1814, 2009; in the data active = activity score below about -60%
# * hit, by the source's call.
SMILES,aSyn 5UTR act
COc1cccc(CNc2ccc3c(c2)CCC3)c1,-166.8*
CN1CCN(/N=C/c2cccc(Cl)c2Cl)CC1,-72.4*
COc1ccc(Nc2nc3ccc(OC)cc3s2)cc1,-119.7*
O=C1C(Nc2ccc(O)cc2)=C/C(=N/S(=O)(=O)c2cccs2)c2ccccc21,113.8
O=C(NCCO)c1ccc(CSc2nc3ccccc3[nH]2)cc1,-66.1*
Cc1ccc(OCC(=O)O/N=C(\N)c2ccncc2)c(C)c1,-182.1*
C=CCNC(=S)N/N=C/c1ccc(-c2ccc(OC)cc2)o1,-61.8*
COc1cccc(NC(=O)Nc2cccc(C)n2)c1,-110.2*
COc1ccc(NC(=O)Nc2nnc(-c3ccncc3)s2)cc1,-100.4*
O=C(Nc1nc(-c2ccc(-c3ccccc3)cc2)cs1)C1CCCO1 (stereo not given),-64.8*
CNc1ccc(/C=C/C(=O)c2ccc3c(c2)OCCO3)cc1[N+](=O)[O-],-64.3*
c1ccc(-c2cn3nc(-c4ccccc4)sc3n2)cc1,101.4
CCN(CC)c1ccc(NC(=S)NC(=O)c2ccco2)cc1,-213.8*
COc1ccc(NC(=O)c2cnc3sccn3c2=O)cc1,-132.8*
Cc1ccc(NC(=S)NC(=O)C2CCCC2)cc1C,-130.6*
O=C(O)c1ccccc1-c1ccccc1C(=O)Nc1ccc(-c2nc3cc(Cl)ccc3o2)cc1,-77.3*
COc1cc(CNC(C)c2ccccc2)cc(Br)c1OCc1ccc(F)cc1 (stereo not given),58.7
CCOC(=O)c1cccc(NC(=O)c2cc3ccccc3o2)c1,-110.3*
COc1cccc(Nc2nc(-c3sc(C)nc3C)cs2)c1,-103.2*
Cc1cc(=O)[nH]c(N/N=C/c2ccccn2)n1,73.8
C/C=C/c1ccc(OCCn2nnc3ccccc32)c(OC)c1,-115.0*
CSc1ccc(CC(=O)N2CCC(n3nccc3NC(=O)C3CC3)CC2)cc1,-116.4*
CC1(C)NC(=O)N(CCCOc2ccc(Br)cc2Cl)C1=O,-148.1*
Cc1cccc(NC(=O)c2cc(-c3ccc(C)s3)nc3ccccc23)n1,-93.3*
O=C(Nc1cccc2ncccc12)c1ccc([N+](=O)[O-])o1,-169.5*
SMILES,aSyn 5UTR act
Cc1ccc2nc(-c3cc(N)cc(N)c3)oc2c1,62.5
CC1CCc2c(C(=O)Nc3ccccn3)csc2C1 (stereo not given),-116.0*
COCCNC(=S)Nc1ccc(N2CCCCC2)cc1,-172.8*
CSc1ccc(/C=C(/NC(=O)c2ccccc2)C(=O)N2CCN(C)CC2)cc1,-146.9*
COc1ccccc1C(=O)N/C(N)=N/c1nc2ccccc2o1,-70.4*
O=C(NCc1ccco1)c1ccc(COc2cc(Cl)ccc2Cl)cc1,-94.9*
CCCCSc1nc2c(cnn2-c2ccccc2)c(=O)n1N,-118.9*
Fc1ccc(CSc2nc3ncccc3[nH]2)cc1,-104.7*
Cc1csc(NC(=O)COc2ccc3c(C)cc(=O)oc3c2)n1,-62.4*
Fc1ccccc1-c1nc2ccccc2[nH]1,-127.8*
O=C(NC(=S)Nc1ccc(CN2CCOCC2)cc1)c1ccco1,-117.2*
Cc1ccc2cc(/C=C/C(=O)c3ccco3)c(Cl)nc2c1,-120.8*
Cc1ccc(-c2csc(NC(=O)c3cccc(S(=O)(=O)N4CCN(C)CC4)c3)n2)cc1,-65.8*
COc1ccc(CCN2CC(C(=O)N(C)Cc3ccc(C)o3)CCC2=O)cc1 (stereo not given),-86.9*
C/C(=N\Nc1ccc(C(=O)O)cc1)c1nc2ccccc2n1C,-148.1*
CCc1cccc2c1NC(=O)C21N2CCCC2C(C(=O)c2ccc3ccccc3c2)C12C(=O)Nc1ccccc12 (stereo not given),-96.6*
CCN(C(=O)c1ccco1)c1nnc(-c2cccnc2)s1,-136.8*
NC(=S)N/N=C/c1coc2c(ccc3ccccc32)c1=O,-74.2*
O=C(C#Cc1ccccc1)Nc1ccccc1F,-140.7*
Cc1cc(OCC(=O)N(C)C2CCCCC2)cc(C)c1Cl,-67.7*
Cc1cccc(NC(=O)Nc2ccc(Br)cc2)n1,-126.8*
CN(C)C(=O)N1CCCC(C(=O)NCCc2ccccc2)C1 (stereo not given),-91.3*
CC(=O)c1cccc(Nc2ccc(-c3ccccc3F)nn2)c1,-155.5*
CSc1nc2ccc(NC(=O)c3ccco3)cc2s1,-133.5*
COc1ccc2nc3sc(C(=O)NCCCN4CCc5ccccc5C4)cc3cc2c1,-83.7*
SMILES,aSyn 5UTR act
O=C(NCCc1nnc2ccccn12)c1cccs1,-66.8*
Cc1[nH]n(-c2ccc([N+](=O)[O-])cc2)c(=O)c1C=NCC1CCCO1 (stereo not given),-88.0*
O=C(c1cc(-c2ccco2)on1)N1CCCc2ccccc21,-68.8*
O=C1c2ccccc2-c2c1nc1c([n+]2[O-])CCCC1,-96.7*
Cc1ccc(C(=O)NCCc2csc(C)n2)cc1,-80.7*
CCOC(=O)c1[nH]c2ccccc2c1NC(=S)Nc1ccccc1,-69.5*
C/C(N)=C(/C#N)C(=O)CSc1nnnn1-c1ccc(C)cc1,-89.8*
Cc1ccc(C(=O)NCCC(=O)N2CCCC2)cc1,-146.3*
COc1ccccc1CCNC(=O)c1nc(-c2cccs2)no1,-93.3*
O=C(NNc1nc(-c2ccc(F)cc2)cs1)c1ccccc1,90.4
COc1ccc(CCn2c(-c3ccccc3)nc3c(c(=O)c4ccccc4n3C)c2=O)cc1,-86.4*
CC(=O)c1ccc(NC(=O)C2CCN(S(=O)(=O)c3cccs3)CC2)cc1,-79.9*
N#Cc1cc2c(nc1SCC(=O)Nc1sc3c(c1C#N)CCC3)CCC2,-140.6*
Cc1ccc(C)c(OCc2cc(C(=O)N3C[C@@H](C)O[C@@H](C)C3)no2)c1,-130.8*
O=C(Nc1ccccc1)NC1CCCCCCC1,-106.2*
N/C(=N\OC(=O)c1cccc([N+](=O)[O-])c1)c1cccnc1,-189.3*
O=C(O)c1ccc(-c2noc(-c3ccc(F)cc3)n2)cc1,-93.1*
Cc1cccc2c1cnn2C(=O)Nc1ccccc1Cl,-142.6*
Cc1cc(=O)[nH]c(N/N=C/c2ccc(-c3ccc(F)cc3)o2)n1,-69.6*
COCc1nc2ccccc2n1Cc1ccc(Br)cc1,-79.9*
COc1ccc2cc(/C=N/NC(=O)c3ccc(CN(c4ccc(C)c(C)c4)S(C)(=O)=O)cc3)c(Cl)nc2c1,64.8
CSc1nc2ccc(NC(=O)c3ccc(F)c(F)c3)cc2s1,-142.9*
CCOc1ccc(OCc2ccc(C(=O)N(CC)CC)cc2)cc1,-155.3*
COC(=O)c1ccc(OCC(=O)c2ccccc2)cc1,-133.2*
Cc1ccc(C)c(NC(=S)c2ccc3ccccc3n2)c1,-288.3*
SMILES,aSyn 5UTR act
Cc1ccc2cc(CN(CC3CCCO3)C(=S)Nc3ccccc3)c(=O)[nH]c2c1C (stereo not given),72.3
CCOc1ccc2nc(SCC)[nH]c2c1,-118.2*
Cc1cc(C)n2ncc(C(=O)Nc3ccc(Cl)c(Cl)c3)c2n1,-105.6*
Cc1cc(=O)oc2cc(OCC(=O)Nc3ccc(N4CCC(C)CC4)cc3)ccc12,-70.1*
Nc1c(C(=O)N2CCOCC2)sc2nc3c(cc12)CCCC3,75.7
CS(=O)(=O)c1ccccc1C(=O)Nc1ccc(-c2nc3ccccc3[nH]2)cc1,-156.2*
O=C(c1ccc(-c2ccccc2)cc1)N1CCN(c2ccccc2)CC1,-69.6*
COc1cccc2sc(NC(=O)c3ccc(Br)s3)nc12,-146.4*
Cc1ccc(C(=O)Nc2cc3c(oc2=O)CCCC3=O)cc1,-65.1*
Cc1cccc2sc(NC(=O)C3CCCO3)nc12 (stereo not given),-125.9*
CC1CCC/C(=N\Nc2ccc(Cl)c(C(=O)O)c2)C1 (stereo not given),-98.5*
COc1ccccc1-c1noc(-c2cccnc2)n1,-112.3*
CC(=O)Nc1ccc2nc(NC(=O)c3ccco3)sc2c1,-96.3*
CCOc1nc(C)ccc1-c1noc(-c2cccnc2)n1,-85.3*
CN1CCN(C2=C(Cl)C(=O)N(CCc3ccccc3)C2=O)CC1,-111.8*
O=C(NC1CCCCC1)c1ccc(-c2ccccc2[N+](=O)[O-])o1,-83.3*
COc1ccc(OC)c(Nc2cc(C)nc3ccc(C)cc23)c1,62.9
CC(C)(C)NC(=S)NCCc1ccccc1,-192.5*
CC(=O)NC(=C(Cl)Cl)S(=O)(=O)c1ccccc1,-136.6*
O=C(Nc1ccccc1O)c1csc2c1CCCC2,-157.0*
